Measurements reported in ChEMBL document CHEMBL4513146, “CO-ADD screening of Karazin Kharkiv National University (Ukraine) compounds”.
Measured potencies and affinities stand elsewhere.

System: Escherichia coli
Conditions: Concentration 32 ug.mL-1;; ASSAY_TEST Inhibition of Bacterial Growth; detection method Absorption (OD600); MEDIA CAMHB; plate type 384well; NBS; CORNING #3640; time 18 hr

| Compound | Inhibition [%] |
| --- | --- |
| Cc1ccc(-c2ccc3nnc(CCC(=O)NCc4cccc(Br)c4)n3n2)cc1C | -5.02 |
| Cc1ccc(-c2cc3c4nn(CC(=O)Nc5ccc6c(c5)OCO6)c(=O)n4ccn3n2)cc1 | -1.53 |
| Cc1ccc(-c2ccc3nn(Cc4ccc(F)cc4Cl)c(=O)n3n2)cc1C | -0.58 |
| Cc1ccc(NC(=O)Cn2nc3ccc(SC4CCCCC4)nn3c2=O)cc1 | -13.34 |
| CCCn1c(=O)c2sccc2n2c(=O)n(Cc3ccc(Cl)cc3)nc12 | -6.17 |
| COc1ccc(-c2cc3c4nnc(CCC(=O)NCc5ccc6c(c5)OCO6)n4ccn3n2)cc1 | 5.34 |
| CCOC(=O)c1ccc(NC(=O)Cn2nc3ccc(Sc4cccc(F)c4)nn3c2=O)cc1 | -1.47 |
| Cc1ccc(NC(=O)Cn2nc3c(N4CC(C)CC(C)C4)nccn3c2=O)c(F)c1 (centres undefined) | 1.48 |
| COc1ccccc1Cn1c(=O)c2sccc2n2c(=O)n(CC(=O)c3ccc(C)cc3C)nc12 | -4.83 |
| COc1cccc(CNC(=O)CSc2nnc3c(=O)n(-c4cccc(OC)c4)ccn23)c1 | 0.96 |
| Cc1cc2nn(CC(=O)N3CCCc4ccccc43)c(=O)n2c(Nc2ccc(F)cc2)n1 | -0.15 |
| Cc1cc2nn(CC(=O)Nc3ccccc3C)c(=O)n2c(Nc2ccc(F)c(C)c2)n1 | -4.23 |
| COc1ccc(-c2cc3c4nnc(SCC(=O)NCc5ccccc5Cl)n4ccn3n2)cc1 | -7.58 |
| COc1cccc(CN(c2ccc(Cl)cc2)S(=O)(=O)c2ccc3nncn3c2)c1 | -6.27 |
| Cc1ccc(-c2ccc3nn(Cc4nc(-c5ccc(OC(F)(F)F)cc5)no4)c(=O)n3n2)cc1 | -3.94 |
| CCc1cccc(C)c1NC(=O)CSc1nnc2ccc(C(=O)Nc3cccc(F)c3)cn12 | 2 |
| COC(=O)c1ccc(CN(c2cccc(F)c2)S(=O)(=O)c2ccc3nncn3c2)o1 | -3.46 |
| Cc1cccc(Oc2nccn3c(=O)n(CC(=O)Nc4ccccc4C(F)(F)F)nc23)c1C | 3.1 |
| COc1cccc(-n2ccn3c(-c4ccc([N+](=O)[O-])cc4)nnc3c2=O)c1 | -8.12 |
| Cc1ccc(S(=O)(=O)Nc2ccc3nnc(-c4ccccc4)n3n2)cc1C | -2.69 |

| Compound | Inhibition [%] |
| --- | --- |
| CCC(Sc1nnc2c(=O)n(-c3ccccc3)ccn12)C(=O)Nc1ccc(OC)cc1OC (centres undefined) | 0.69 |
| CC(C)(C)OC(=O)CN(c1ccc2c(c1)OCCO2)S(=O)(=O)c1ccc2nncn2c1 | -4.04 |
| COc1ccccc1NC(=O)Cn1nc2c3cc(-c4ccc(C)c(C)c4)nn3ccn2c1=O | 2.41 |
| COc1cc(NC(=O)C(C)Sc2nnc3c(=O)n(-c4ccc(C)c(C)c4)ccn23)cc(OC)c1 (centres undefined) | -10.24 |
| Cc1ccc(NC(=O)Cn2nc3c(N4CCOCC4)nccn3c2=O)cc1F | 2.81 |
| Cc1ccc(-n2ccn3c(=O)n(Cc4ccccc4)nc3c2=O)cc1C | -8.73 |
| O=C(Cn1nc2c(SC3CCCCC3)nccn2c1=O)Nc1ccc(F)cc1 | -5.61 |
| Cc1cc(C)c(NC(=O)Cn2nc3n(C)c(=O)c4c(c(-c5ccccc5)cn4C)n3c2=O)c(C)c1 | 1.74 |
| Cc1nnc2ccc(S(=O)(=O)N(Cc3ccccc3F)c3cccc(Cl)c3)cn12 | -7.6 |
| CCc1nnc2c(=O)n(CC(=O)Nc3ccc4c(c3)OCCO4)c3ccccc3n12 | -4.51 |
| O=C(Cn1nc2nc(Nc3ccc(F)cc3)ccn2c1=O)N1CCCc2ccccc21 | -6.76 |
| COc1cc(Cl)c(C)cc1NC(=O)Cn1nc2ccc(SC(C)(C)C)nn2c1=O | 3.96 |
| O=c1c2sccc2n2c(=O)n(Cc3ccccc3F)nc2n1CCc1ccccc1 | 0.41 |
| CC(C)CCn1c(=O)c2sccc2n2c(=O)n(Cc3c(F)cccc3Cl)nc12 | 0.76 |
| CCc1nnc2c(SCC(=O)Nc3ccc(Cl)cc3)nc3ccccc3n12 | 2.66 |
| COC(=O)c1cccc(NC(=O)Cn2nc3c(N4CCCCCC4)nccn3c2=O)c1 | -10.52 |
| CCCCOc1ccc(-c2cc3c4nnc(SCC(=O)Nc5ccc(C)c(F)c5)n4ccn3n2)cc1 | -2.67 |
| O=C(Cn1nc2c(Oc3ccccc3)nccn2c1=O)Nc1ccc(Cl)cc1 | -4.75 |
| COc1ccc(Cl)cc1NC(=O)Cn1nc2ccc(Sc3ccccc3)nn2c1=O | -9.25 |
